Results filed as inconclusive are left out. Calls of active or inactive are those of the source. Calls come from the whole dose curve; as a rule, active = well fitted cell-killing curve with a large enough effect; inconclusive = small, poorly fitted or top-dose-only effect, or effect the other way; inactive = flat fitted curve, though single readings scatter. Where a SMILES comes first, the peptide text is derived from it. [ ]: non-standard residue; d: D form. ξ: configuration not given here. ξTyr(βOH) = NC(C(=O)O)C(O)c1ccc(O)cc1
How the values were obtained:
Assay in all cases: Primary qHTS to identify gynecologic anti-cancer compounds using libraries of approved drugs and bioactive compounds (AID 1345084); note: nearly all actives have a fitted effect of over 55% in size
Details in all cases: Gynecologic cancer cell panel viability, ATPlite luminescence, 48 h; series mostly up to 57.5 µM
[1] = system: OV90
Summary of the method: (§1)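 Five-concentration response, 48 h; readout is ATP-driven luciferase luminescence.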

[2] = system: PA-1
Summary of the method: as §1

[3] = system: Tov-21-G
Summary of the method: as §1

[4] = system: Tov112D
Summary of the method: as §1
% is set by controls: 0 for no effect and ±100 for the full control effect.

C/C=C/C=C/[C@@H]1O[C@](O)([C@H](CC)C(=O)NC/C=C/C=C(\C)[C@@H](OC)[C@@H](C)[C@@H]2O[C@H](/C=C/C=C/C=C(\C)C(=O)c3c(O)ccn(C)c3=O)[C@H](O)[C@@H]2O)[C@H](O)[C@H](O)C1(C)C
inactive: activity change, negative = cytotoxicity [1] -4.64% [at 11.6 µM] | activity change, negative = cytotoxicity [2] -1.69% [at 11.6 µM] | activity change, negative = cytotoxicity [3] -0.814% [at 11.6 µM] | activity change, negative = cytotoxicity [4] -0.13% [at 11.6 µM]

C/C(=C\C(=O)C(C)C1CCC2C3=C(CCC21C)C1(C)CCC(=O)C(C)(C)C1(O)CC3)C(C)(C)O (stereo unspecified)
inactive: Potency [1] | Potency [2] | Potency [3] | Potency [4]

C/C=C/C=C/C=C/C(=O)O[C@@H]1[C@@H](OC)C2=C(C(=O)N(C(CCC(=O)O)C(=O)O)C2)[C@@]2(C)CCCC(C)(C)[C@H]12 (stereo partly specified)
inactive: Potency [1] | Potency [2] | Potency [3] | Potency [4]

C=C1C(O)C(OC(=O)c2ccccc2)C2C(C)(C(=O)O)CCCC2(C)C1CC/C(C)=C\CO (stereo unspecified)
inactive: Potency [1] | Potency [2] | Potency [3] | Potency [4]

C=C1C2(C)CC3C4(C)C=CC(=O)OC(C)(C)C4CCC3(C)C1(C(=O)OC)C(=O)C(C)(O)C2=O (stereo unspecified)
inactive: Potency [1] | Potency [2] | Potency [3] | Potency [4]

O=C(O)/C=C/c1ccc(O[C@@H]2O[C@H](CO)[C@@H](O)[C@H](O)[C@H]2O)cc1
inactive: Potency [1] | Potency [2] | Potency [3] | Potency [4]

C=C1CC23CC1CCC2C12OC(=O)C(C)(C(O)C(O)C1O)C2C3C(=O)O (stereo unspecified)
inactive: Potency [1] | Potency [2] | Potency [3] | Potency [4]

COCC1OC(n2cnc3c(=O)[nH]cnc32)C(O)C1O (stereo unspecified)
inactive: Potency [1] | Potency [2] | Potency [3] | Potency [4]

CCc1nn(CCO)c(CC)c1Oc1cc(C#N)cc(C#N)c1
inactive: Potency [1] | Potency [2] | Potency [3] | Potency [4]

O=c1[nH]ccc2nc(-c3ccc(CN4CCC(c5nc(-c6ccccn6)n[nH]5)CC4)cc3)c(-c3ccccc3)cc12
inactive: Potency [1] | Potency [2] | Potency [3] | Potency [4]

C/C(CO)=C1/CCC23COC(C2)C(O)(C(=O)O)CCC13 (stereo unspecified)
inactive: Potency [1] | Potency [2] | Potency [3] | Potency [4]

CC(CCc1ccc(O)cc1)O[C@@H]1O[C@H](CO[C@@H]2OC(CO)[C@H](O)[C@H]2O)[C@@H](O)[C@H](O)[C@H]1O (stereo partly specified)
inactive: Potency [1] | Potency [2] | Potency [3] | Potency [4]

C#CCCCn1cc(-c2cccc3c2N[C@@H](C)CC(=O)N3)cn1
inactive: Potency [1] | Potency [2] | Potency [3] | Potency [4]

Cc1ccc(-c2c(-c3nn(C)c4ncnc(N5CCC(N6CCCCC6)C5)c34)cnn2C)cc1 (stereo unspecified)
inactive: Potency [1] | Potency [2] | Potency [3] | Potency [4]

C=C1C(O)CCC2(C)CC3(OC)OC(=O)C(C)=C3CC12 (stereo unspecified)
inactive: Potency [1] | Potency [2] | Potency [3] | Potency [4]

CCOC(=O)c1ccc(NC2CCCCC2)c(N)c1
inactive: Potency [1] | Potency [2] | Potency [3] | Potency [4]

OC[C@H]1O[C@@H](Oc2cc(O)cc(-c3cc4ccc(O[C@@H]5O[C@H](CO)[C@@H](O)[C@H](O)[C@H]5O)cc4o3)c2)[C@H](O)[C@@H](O)[C@@H]1O
inactive: Potency [1] | Potency [2] | Potency [3] | Potency [4]

COC(=O)c1cc(OC)cc(OC)c1C(=O)c1c(OC)cc2c(c1O)C1CCC(O)C(C)(O2)O1 (stereo unspecified)
inactive: Potency [1] | Potency [2] | Potency [3] | Potency [4]

CC(C)C1NC(=O)CNC(=O)C2CCCN2C(=O)C(Cc2c[nH]c3ccccc23)NC(=O)CNC(=O)C(C(O)c2ccc(O)cc2)NC(=O)CNC1=O (stereo unspecified) (cyclo(G[ξTyr(βOH)]GWPGV); configuration not given here)
inactive: Potency [1] | Potency [2] | Potency [3] | Potency [4]

From PubChem BioAssay (NCATS)
